# From PubChem BioAssay AID1422 (Emory University Molecular Libraries Screening Center, 2008)
# Where “and” joins values, the source holds several entries; their conditions need not be identical. Equal values may be shown once. Hit rate of the full screen: of about 260,000 compounds, about 1,300 (0.5%) were called active.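 The calls were made as follows: active = percent inhibition above 40 after rounding to a whole number; inactive = the rest.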 What follows is part of a selection rich in actives, with near analogues and random picks from the rest. Some compounds were tested as several samples or in several runs, with calls that do not always agree.
# Molecular target: Prostaglandin E2 receptor EP2 subtype (Homo sapiens) (UniProt P43116)
# Assay: blockers of PGE2-driven EP2 cAMP signalling – TR-FRET cAMP, C6 glioma cells, primary screen (AID 1422);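 also: rat C6 glioma host cells with rolipram phosphodiesterase inhibitor present; the protocol text gives 20 µM as final concentration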
# Details: C6 glioma cells expressing human EP2, cAMP TR-FRET; at 25 µM; stronger effect = higher value; cells stimulated with saturating PGE2
# Sequence of Prostaglandin E2 receptor EP2 subtype (Homo sapiens) (P43116 whole entry, looked up): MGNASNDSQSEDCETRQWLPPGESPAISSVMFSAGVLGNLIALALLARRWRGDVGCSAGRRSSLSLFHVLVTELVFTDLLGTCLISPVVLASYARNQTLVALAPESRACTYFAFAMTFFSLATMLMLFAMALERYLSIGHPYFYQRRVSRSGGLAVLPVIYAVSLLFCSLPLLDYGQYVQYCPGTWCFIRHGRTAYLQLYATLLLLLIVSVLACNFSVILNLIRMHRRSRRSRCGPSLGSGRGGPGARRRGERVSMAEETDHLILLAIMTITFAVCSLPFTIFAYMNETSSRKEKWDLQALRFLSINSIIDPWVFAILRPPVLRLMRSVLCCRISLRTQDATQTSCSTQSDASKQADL
row,Structure (SMILES),inhibition
1,CCc1ccc2nc3sc(C(=O)OC)c(N)c3cc2c1,11.6% (inactive)
2,Cc1cccc2cc(CN(Cc3cccs3)C(=O)Nc3ccc(Cl)cc3)c(=O)[nH]c12,6.58% (inactive)
3,Cc1ccc(-c2nc(C)sc2CC(=O)O)cc1,8.08% (inactive)
4,COc1ccccc1/C=N\Nc1cc(C)nc(-n2nc(C)cc2C)n1,3.92% (inactive)
5,CC1Cc2cc(C(O)CN3CCCC3)ccc2N1C(=O)C(C)(C)C (stereo not given),6.03% (inactive)
6,Cc1nnc(NC(=O)CN2CCN(C3CCCCC3)CC2)s1,13.3% (inactive)
7,COc1cc(/C=N/Nc2nc3ccccc3s2)ccc1O,16.7% (inactive)
8,CC(C)(C)C1=NN(CC(=O)NCCc2ccco2)C(=O)c2cc3ccccc3n2C1,11.5% (inactive)
9,COc1nc(C)c(CC(=O)NC2(c3cccc(F)c3)CCCC2)c(OC)n1,13.3% (inactive)
10,CS(=O)(=O)c1ccc(Cl)c(NC(=O)Nc2ccccc2)c1,6.72% (inactive)
11,O=C(c1ccncc1)c1ccc([N+](=O)[O-])cc1,8.78% (inactive)
12,Cc1ccc(NC(=S)NC(=O)/C=C/c2ccc(Cl)cc2)cc1,5.92% (inactive)
13,Cc1nn(CCC(=O)NC2(c3ccccc3)CCCC2)c(C)c1C,7.61% (inactive)
14,Cc1cc2ccccc2n1CCC(=O)O,7.85% (inactive)
15,CC1CCCCN1C(=O)CSc1nc(-c2ccccc2)cc(C(F)(F)F)n1 (stereo not given),12.9% (inactive)
16,N#CCN1CCN(c2ncnc3sc4c(c23)CCCC4)CC1,12.8% (inactive)
17,COc1ccc(-c2cc(C(F)(F)F)nc(SCC(=O)N3CCCCC3C)n2)cc1 (stereo not given),52.4% (active)
18,Nc1nc(SCc2ccc([N+](=O)[O-])cc2)c2ncn(C3OC(CO)C(O)C3O)c2n1 (stereo not given),9.89% (inactive)
19,COc1ccc2[nH]c3cc4c(=O)c5cc(OC)ccc5[nH]c4cc3c(=O)c2c1,49.6% (active)
20,CCOc1ccc(OCC)c(NC(=O)CSc2nc3cc4c(cc3cc2C)OCO4)c1,15.2% (inactive)
21,COc1ccc(C2(NC(=O)c3noc(C)c3Cn3cccn3)CCCCC2)cc1,7.45% (inactive)
22,CCCc1[nH]nc2c1C(C1CC=CCC1)C(C#N)=C(N)O2 (stereo not given),3.84% (inactive)
23,CCN1/C(=C/C(=S)Nc2ccccc2)Sc2ccccc21,11.8% (inactive)

row,Structure (SMILES),inhibition
1,C[N+]1(CCN=C=NC2CCCCC2)CCOCC1,42.8% (active)
2,CCn1cc(/C=C/c2nc3ccccc3c(=O)n2C)c2ccccc21,16.1% (inactive)
3,Cc1cc2cc3c(cc2n2c(SCC(=O)Nc4ccc(Cl)cc4)nnc12)OCCO3,19.1% (inactive)
4,CCc1c(-c2ccccc2)nc(N)c(C#N)c1-c1cccs1,5.93% (inactive)
5,CC1=CC(C)(C)N(C(=O)CSc2nccn2C)c2cc(C)ccc21,17.5% (inactive)
6,COc1ccc2nc(Nc3nc(-c4cc5ccccc5oc4=O)cs3)sc2c1,6.47% (inactive)
7,CCCc1[nH]nc2c1C(c1c(C)nn(-c3ccccc3)c1Cl)C(C#N)=C(N)O2 (stereo not given),25.4% (inactive)
8,CCOc1ccccc1NC(=O)CSc1nnnn1-c1ccc(F)cc1,10.9% (inactive)
9,Cc1nc(NC(=O)CSc2nnc3c(C)cc4cc5c(cc4n23)OCCO5)sc1C,40.1% (active)
10,CC1CCN(C(=O)CN(C)S(=O)(=O)c2ccc(F)cc2)CC1,7.13% (inactive)
11,CCOc1ccc(C2C(C(=O)c3ccco3)=C(O)C(=O)N2CCOC)cc1OC (stereo not given),8.68% (inactive)
12,O=[N+]([O-])c1cc(Br)c(O)c(/C=N/Nc2nc3ccccc3s2)c1,77% (active)
13,Cc1ccc(C2C3=C(Nc4[nH]n(-c5ccccc5)c(=O)c42)c2ccccc2C3=O)cc1 (stereo not given),10.2% (inactive)
14,O=c1cc(CSc2nnc(Cn3nnc4ccccc43)o2)c2ccccc2[nH]1,7.33% (inactive)
15,Clc1ccc(Nc2ncnc3c2nnn3Cc2ccccc2)cc1,7.31% (inactive)
16,CC(=O)Nc1ccc(S(=O)(=O)N2CC=C[C@@H]2C(=O)NCCc2ccccc2)cc1,8.27% (inactive)
17,Cc1cc2nc(-c3ccc(SCC(=O)N4CCCCC4C)nc3)[nH]c2cc1C (stereo not given),12.4% (inactive)
18,CCOc1cc(-c2c(C#N)c(N)nc(-c3ccccc3)c2CC)ccc1O,42.1% (active)
19,O=C(Nn1c(-c2ccccc2)nc2ccccc2c1=O)c1ccc([N+](=O)[O-])cc1,6.91% (inactive)
20,Cc1ccc2nc(-c3ccc(SCC(=O)Nc4cc(C)on4)nc3)[nH]c2c1,64.2% (active) and 20.1% (inactive)
21,CCOc1ccc(NC(=S)N(CCO)Cc2cc3c(C)cc(C)cc3[nH]c2=O)cc1,6.48% (inactive)
22,CC(=O)Nc1cc(C(=O)O)ccc1S(=O)(=O)c1ccc(Cl)cc1,5.25% (inactive)
23,COc1ccc(C2=NNC(c3cccnc3)=Nc3ccc(Br)cc32)cc1OC,6.87% (inactive)

row,Structure (SMILES),inhibition
1,COc1ccc(CNc2sc3c(c2C(=O)Nc2ccccc2OC)CCC3)cc1,8.59% (inactive)
2,C=CCn1c(NC)nc2c1c(=O)n(C)c(=O)n2C,7.03% (inactive)
3,Cc1cccc2c(C(=O)Nc3cccc(C(=O)N4CCCCC4)c3)cc(=O)[nH]c12,4.42% (inactive)
4,COc1cc(C)c(CNC(=O)c2cccc(-n3cnnc3)c2)cc1C(C)C,4.98% (inactive)
5,O=C(O)Cc1sc(-c2ccccc2)nc1-c1cccs1,43% (active)
6,CCCN1C(=O)/C(=C/N(C(C)=O)c2ccccc2)SC1=S,12.5% (inactive)
7,COc1ccc(C2(NC(=O)c3ccc(N4CCCCS4(=O)=O)cc3)CCCC2)cc1,6.96% (inactive)
8,COc1ccc(N(CC(=O)N2CCN(c3ccc(F)cc3)CC2)S(C)(=O)=O)cc1,6.08% (inactive)
9,Cn1c(=O)c2cc(S(=O)(=O)NC3(c4ccccc4F)CC3)ccc2n(C)c1=O,10.9% (inactive)
10,Cc1cc(Cl)ccc1OCC(=O)Oc1c(Cl)c(Cl)c(Cl)c(Cl)c1Cl,50.2% (active)
11,COc1ccc(OCCCC(=O)Nc2nc(-c3ccc(OC)cc3)cs2)cc1,12.9% (inactive)
12,O=C(NC1CCCC1)C(c1ccccc1F)N(Cc1ccco1)C(=O)Cc1c[nH]c2ccccc12 (stereo not given),11.9% (inactive)
13,CCOC(=O)c1cc(-c2ccc(Cl)s2)nc2c1c(C)nn2C,41.6% (active)
14,CCOc1ccc2[nH]c(=O)c(CN(Cc3ccc4c(c3)OCO4)C(=O)Nc3ccc(C)cc3)cc2c1,10.3% (inactive)
15,COc1ccc(CNC(=O)C2C3CCC4(CN(CCc5ccccc5)C(=O)C24)O3)cc1 (stereo not given),8.25% (inactive)
16,Cc1sc2nc(C(C)C)nc(SCC(=O)NCc3ccccc3)c2c1C,4.54% (inactive)
17,O=C(CN1CCC(n2nnc3cc(F)ccc32)CC1)Nc1cccc(F)c1,10.2% (inactive)
18,COc1cc(OC)cc(-n2nnnc2SCC(=O)N2CCN(C)CC2)c1,10.8% (inactive)
19,O=C(O)c1nn(-c2ccc(Cl)cc2)c2c1C(=O)c1ccccc1C2=O,42.4% (active)
20,COc1ccc2c(c1)NC1(CCN(C(=O)c3ccc(Cl)nc3)CC1)c1cccn1-2,13% (inactive)
21,Cc1cc(C)c2[nH]c(C)c(CN(C)Cc3ccccc3)c(=O)c2c1,12% (inactive)
22,O=[N+]([O-])c1cc([N+](=O)[O-])c2cccnc2c1O,7.12% (inactive)
23,C/C(N[O-])=C(\C)[N+]([O-])=[Co].CC(=N\[O-])/C(C)=N/[O-].[CH2-]CCN1CCOCC1.c1ccncc1,42.1% (active)

row,Structure (SMILES),inhibition
1,O=C(O)C1CCN(C(=O)OCc2ccccc2)CC1,7.11% (inactive)
2,COc1ccc2[nH]c(=O)c(CN(Cc3ccco3)S(=O)(=O)c3c(C)ccc4nsnc34)cc2c1,46.1% (active)
3,CC(C)C(NC(=O)OCc1ccccc1)C(=O)OCC(=O)N1C(C)CCCC1C (stereo not given),12.2% (inactive)
4,Cc1cc(C)cc(NC(=O)CSc2nc3c(c(=O)n(C)c(=O)n3C)n2C(C)C)c1,5.34% (inactive)
5,NC(N)=N/N=C/c1ccc(OCc2ccc(Cl)cc2Cl)cc1,97.3% (active)
6,CN(C)c1ccc(C=C2C(=O)OC3(CCCC3)OC2=O)cc1,41.7% (active) and 7.71% (inactive)
7,O=C(NCc1ccccc1)C(=O)c1c[nH]c2ccccc12,12.1% (inactive)
8,COc1ccc(Cc2nnc(NC(=O)Cc3ccc(Cl)cc3)s2)cc1OC,9.47% (inactive)
9,O=c1[nH]c2cc3c(cc2cc1C(c1nnnn1C1CCCCC1)N1CCCCC1)OCCO3 (stereo not given),6.82% (inactive)
10,COc1ccc2cc(CN(C(=O)Nc3ccc(F)cc3)C3CCCC3)c(=O)[nH]c2c1,8.38% (inactive)
11,O=c1oc2ccccc2cc1-c1csc(Nc2ccc(O)cc2)n1,4.13% (inactive)
12,C=CS(=O)c1sc(Cl)c(N2CCOCC2)c1[N+](=O)[O-] (stereo not given),116% (active)
13,COc1ccc(NC(=O)CSc2nnc3c4c5c(sc4ncn23)CC(C)CC5)cc1 (stereo not given),46.8% (active)
14,CC1=NN(Cc2ccccc2)C(=O)/C1=C/c1ccc(N(C)C)cc1,18.2% (inactive)
15,OC[C@@H]1O[C@H](n2cnc3c(SCc4ccccc4)ncnc32)[C@H](O)[C@H]1O,48.2% (active)
16,C/C(=N/Nc1nc(-c2ccccc2)c(CC(=O)O)s1)c1ccccc1,11.6% (inactive)
17,COc1ccc(Nc2ncnc3sc(-c4ccccc4)cc23)c(OC)c1,15.7% (inactive)
18,COC(=O)C(C)NC(=O)COc1ccc2ccccc2c1 (stereo not given),8.28% (inactive)
19,CCOc1ccc2nc(SCC(=O)OC(C)C)c(C#N)cc2c1,10.9% (inactive)
20,CCC(CN1CCC(C)CC1)NC(=O)Cc1c(C)nc(OC)nc1OC (stereo not given),0.46% (inactive)
21,CC(C)(C)C1=NN(CC(=O)NCc2ccncc2)C(=O)c2cc3ccccc3n2C1,4.49% (inactive)
